# Test results as given in PubChem BioAssay (NCATS).
# Several values for one entry are separate records, joined by “and”; a condition that tells them apart may be missing. Identical values can stand only once. Inconclusive results are not listed. Some compounds were tested as several samples or in several runs, with calls that do not always agree. Unmarked numbers belong to inactive results. Activity calls are given as the source filed them. Calls come from the whole dose curve; as a rule, active = well fitted curve in the direction sought with a large enough effect; inconclusive = small, poorly fitted or top-dose-only effect, or another doubt; inactive = no such curve, though single readings can be large or run the other way.
# Test: qHTS Assay for Identifying Gametocytocidal Compounds (AID 743244);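 for max response: actives lower the fluorescent signal which means gametocytes are killed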
# Settings: P. falciparum 3D7 stage III-V gametocytes, alamarBlue, 72 h; max response: hits give low values
# From the text: Malaria cases and deaths have dropped 50% in 29 countries since 2000 due to the combined effects of long-lasting insecticidal bednets, indoor residual spraying, and artemisinin-based combination therapies (ACTs). This success has raised hopes for malaria eradication and consequently stimulated interest in developing new reagents that block gametocyte transmission such as novel and safe gametocytocidal drugs. However, previous drug development efforts have focused primarily on the asexual parasites that cause symptoms, but not malaria transmission. Consequently, patients can remain infectious for weeks after the clearance of asexual parasites and clinical symptoms. To be transmitted from person to person via a mosquito, the parasites must switch from asexual to sexual development and produce male and female gametocytes. Malaria gametocytes consist of five stages (I, II, III, IV and V). The late stage gametocytes (III, IV and V) are difficult to be cultured in vitro and the long lifespan of mature gametocytes allows them being transmitted from host to mosquitoes unless they are completely eliminated by gametocytocidal agents. To identify gametocytocidal compounds which are capable of killing late stage P. falciparum gametocytes, a high throughput gametocyte viability assay was employed. This assay uses oxidoreduction indicator, alamarBlue, as a general measure of metabolic activity of gametocytes. Within live cells, the nonfluorescent resazurin is reduced to resorufin, a bright red fluorescence dye. Fluorescence decreases upon treatment of gametocytocidal compounds. P. falciparum gametocyte (3D7 strain) was used in this study.
# The 1536-well gametocycidal viability assay was based on the previous method of Tanaka et al. Stage III-V gametocytes were tested against three compound libraries, including 4265 compounds from NCGC pharmaceutical collection, 400 from Malaria Box library, and 550 from an internal collection of kinase inhibitors. Briefly, 2.5 ul/well incomplete medium was dispensed into each well of 1,536-well plates using the Multidrop Combi followed by 23 nl compound transferring using the NX-TR Pintool (WAKO Scientific Solutions, San Diego, CA). Then, 2.5 ul/well of gametocytes was dispensed with a seeding density of 20,000 cells/well using the Multidrop Combi. The assay plates were incubated for 72 h at 37C with 5% CO2. After addition of 5 ul/well of 2X AlamarBlue dye (Life Technologies, cat. no. DAL1100), the plates were incubated for 24 h at 37C with 5% CO2 and then were read in a fluorescence detection mode (Ex = 525 nm, Em = 598 nm) on a ViewLux plate reader (PerkinElmer).
# % is set by controls: 0 for no effect and ±100 for the full control effect; potency is the fitted concentration of half-maximal effect.
SMILES,max response,Potency
O=c1cc(CO)occ1O,1.55% and -0.506%,
Cc1c(O)cccc1C(=O)N[C@@H](CSc1ccccc1)[C@H](O)CN1C[C@H]2CCCC[C@H]2C[C@H]1C(=O)NC(C)(C)C,0.0084%,
CN(C)CC[C@@H](c1ccc(Cl)cc1)c1ccccn1,25.3%,26.4 µM (active)
COC(=O)C1=C(C)NC(C)=C(C(=O)OC)C1c1ccccc1[N+](=O)[O-],13.4% and 13.1%,
CN1[C@@H]2CC[C@H]1CC(OC(=O)C(O)c1ccccc1)C2 (stereo not given in full),-8.53% and 3.5% and -4.14%,
O=C1NS(=O)(=O)c2ccccc21,5.05%,
O=c1[nH]cnc2c1ncn2[C@@H]1O[C@H](CO)[C@@H](O)[C@H]1O,5.28%,
CCCCc1ncc(/C=C(\Cc2cccs2)C(=O)O)n1Cc1ccc(C(=O)O)cc1,-3.3%,
CC(=O)Oc1c(C)c(C)c2c(c1C)CC[C@@](C)(CCC[C@H](C)CCC[C@H](C)CCCC(C)C)O2,-2.38% and 13.2% and -6.36%,
O=C(O)CN1C(=O)c2cccc3cccc(c23)C1=O,0.25%,
C=Cc1c(C)c2cc3[nH]c(cc4nc(cc5nc(cc1[nH]2)C(C)=C5CCC(=O)O)C(CCC(=O)O)=C4C)c(C)c3C=C,11.4% and 22%,
CC(C)c1c(C(=O)Nc2ccccc2)c(-c2ccccc2)c(-c2ccc(F)cc2)n1CC[C@@H](O)C[C@@H](O)CC(=O)O,-14.7%,
N[C@@H](CSCCCO)C(=O)O,-2.32%,
O=C1N=C(O)CN1/N=C/c1ccc(-c2ccc([N+](=O)[O-])cc2)o1,4.07% and 20.9%,
O=C1NC(=O)[C@@]2(CCOc3ccc(F)cc32)N1,-2.96%,
Oc1cccc(O)c1,-1.48%,
CCOC(CN1CCN(CC(C)C(=O)c2ccccc2)CC1)c1ccccc1 (stereo not given),18.2%,
CCCCCCCCCCCCOS(=O)(=O)O,14.3%,
O=C(O)c1ccccn1,-0.573%,
CC(=O)CCC(=O)O,13.5%,

SMILES,max response,Potency
COc1cc(C(=O)N2CCOCC2)cc(OC)c1OC,-5.92% and 13.8%,
CC1=C(/C=C/C(C)=C/C=C/C(C)=C/C(=O)O)C(C)(C)CCC1,12.7% and 23.7%,
CC(C)(C(=O)O)c1ccc(C(O)CCCN2CCC(C(O)(c3ccccc3)c3ccccc3)CC2)cc1 (stereo not given),-3.24% and 8.77%,
CCCCC(CC)COC(=O)c1ccccc1O (stereo not given),10.2%,
CC(O)COc1ccccc1 (stereo not given),8.99%,
Oc1ccc(C(O)CNCCCCCCNCC(O)c2ccc(O)c(O)c2)cc1O (stereo not given),-5.82%,
Cc1ncc([N+](=O)[O-])n1CC(O)CCl (stereo not given),22.3%,
C[C@@H]1CC[C@@]2(OC1)O[C@H]1C[C@H]3[C@@H]4CC[C@H]5C[C@@H](O)CC[C@]5(C)[C@H]4CC(=O)[C@]3(C)[C@H]1[C@@H]2C,-9.03%,
CC(=O)Nc1ccc(/C=N/NC(N)=S)cc1,-6.31% and 5.4%,
O=C(O)[C@H](O)c1ccccc1,17.9%,
COc1ccc(Cl)cc1C(=O)NCCc1ccc(S(=O)(=O)NC(=O)NC2CCCCC2)cc1,54% and 5.04%,
O=c1cc[nH]c(=S)[nH]1,12.7%,
NC(=O)c1ncn([C@@H]2O[C@H](CO)[C@@H](O)[C@H]2O)n1,-2.06% and 29.2%,
CCCCOc1cc(C(=O)OCCN(CC)CC)ccc1N,9.75%,
CN1CCOC(c2ccccc2)c2ccccc2C1 (stereo not given),-7.73%,
CC1=C(CC(=O)O)c2cc(F)ccc2/C1=C\c1ccc(S(C)=O)cc1 (stereo not given),-9.81% and 32%,
NCCNCCNCCN,-8.14%,
NC(=O)NNc1ccccc1,5.12% and -3.42%,
COc1ccc2cc1Oc1cc3c(cc1OC)CC[N+](C)(C)[C@H]3Cc1ccc(cc1)Oc1c(OC)c(OC)cc3c1[C@@H](C2)[N+](C)(C)CC3,-8.04%,
